# Most compounds without a hit are left out; they make up all but 1.2% or so of the library.
# TRPV1 potentiator – HTS Assay for Compounds that Act as Potentiators of the Vanilloid Receptor 1 | Transient receptor potential cation channel subfamily V member 1 (Homo sapiens), Q8NER1 | TRPV1-expressing cells, Fluo-8 calcium influx, capsaicin EC20 potentiation | potentiation, % at 8.33 µM | 0.02% of 320,000 active; in the data active means potentiation above about 80%; inconclusive means between about 30% and that limit
# Target sequence (Q8NER1 whole entry, looked up): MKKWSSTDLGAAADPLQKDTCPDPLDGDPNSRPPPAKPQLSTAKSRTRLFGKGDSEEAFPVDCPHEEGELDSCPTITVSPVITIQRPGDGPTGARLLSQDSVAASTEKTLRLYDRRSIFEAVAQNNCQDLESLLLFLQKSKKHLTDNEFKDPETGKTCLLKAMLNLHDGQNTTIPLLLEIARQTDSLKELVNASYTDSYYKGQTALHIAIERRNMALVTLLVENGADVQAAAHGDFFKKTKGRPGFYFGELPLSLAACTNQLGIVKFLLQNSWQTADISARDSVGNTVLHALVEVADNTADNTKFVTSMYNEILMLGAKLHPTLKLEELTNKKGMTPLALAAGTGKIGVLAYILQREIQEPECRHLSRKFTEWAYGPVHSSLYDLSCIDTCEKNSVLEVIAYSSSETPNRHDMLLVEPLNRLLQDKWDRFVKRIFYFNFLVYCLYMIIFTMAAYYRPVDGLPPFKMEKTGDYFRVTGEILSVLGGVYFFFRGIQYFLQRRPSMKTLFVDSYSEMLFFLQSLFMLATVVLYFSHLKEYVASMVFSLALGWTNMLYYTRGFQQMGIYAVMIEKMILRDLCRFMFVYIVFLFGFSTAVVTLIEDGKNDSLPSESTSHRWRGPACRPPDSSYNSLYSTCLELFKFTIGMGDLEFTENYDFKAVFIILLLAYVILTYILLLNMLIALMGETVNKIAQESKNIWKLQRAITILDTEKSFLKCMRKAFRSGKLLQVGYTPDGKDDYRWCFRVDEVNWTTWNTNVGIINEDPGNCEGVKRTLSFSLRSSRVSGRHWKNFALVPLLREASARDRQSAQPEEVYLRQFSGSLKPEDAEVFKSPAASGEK
#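 TRPV1-expressing cells were cultured overnight at 35.5C and loaded with Fluo-8 calcium dye for 40 to 90 min at room temperature. After a 10 s baseline, compound was added and calcium influx was read kinetically for 3 min (ex 480/em 520 nm).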
# hERG WT inh – qHTS for Inhibitors of KCHN2 3.1: Wildtype qHTS | Voltage-gated inwardly rectifying potassium channel KCNH2 (Homo sapiens), Q12809 | U2OS, BacMam KCNH2, thallium flux FluxOr; stronger effect = lower value | activity change, % at 1.84 µM | 0.37% of 340,000 active | AID 720551, 2013;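 active means maximum activity change below -70%; inconclusive means maximum activity change between -70% and -50%; inactive means maximum activity change above -50%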
#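 U2OS cells were transduced with wild-type KCNH2 virus (2.03 x 10^8 / mL) for 4 h at room temperature, then cultured overnight at 37 C. Thallium flux was read with FluxOr dye. Rate constants were normalized to DMSO controls.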
# TRPV1 agonist – HTS Assay for Compounds that Act as Agonists of the Vanilloid Receptor 1. Transient receptor potential cation channel subfamily V member 1 (Homo sapiens), Q8NER1. activation, % at 8.33 µM. TRPV1-expressing cells, Fluo-8 calcium influx, agonist mode. AID 540275, 2011. 0.19% of 320,000 active; in the data active means activation above about 80%; inconclusive means between about 30% and that limit
#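 Cells expressing TRPV1 were dye-loaded with Fluo-8 and read kinetically: 10 s baseline, 3 min after compound (agonist portion), then 2 min after EC20 capsaicin (allosteric enhancer portion). Calcium-bound dye fluorescence at 480/520 nm.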
# KCNH2 3.1 block – qHTS for Inhibitors of KCHN2 3.1: Mutant qHTS; Potassium voltage-gated channel subfamily H member 2, brain isoform KCNH2 3.1 (human); U2OS KCNH2 3.1, thallium flux FluxOr; stronger effect = lower value; activity change, % (tested at about 1.8 µM); 0.95% of 340,000 active;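 active means maximum activity change below -70%; inconclusive means maximum activity change from -70% to -50%; inactive means maximum activity change above -50%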;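 further: thallium influx rate constant from kinetic fluorescence after stimulation buffer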
#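 Virally transduced U2OS (3.1 isoform, 4 h infection in dark at RT) → overnight 37 C → FluxOr + Red40 in HBSS/HEPES, 45 min → stimulation buffer, 2 min kinetic read → rate constant vs DMSO controls.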
# Hits are given with their value; – = inactive; ? = inconclusive; · = no result shown.
SMILES,TRPV1 potentiator,hERG WT inh,TRPV1 agonist,KCNH2 3.1 block
COC(=O)[C@@]12CCCCN1[C@H](c1ccc(-c3ccc(OC)cc3)c(OC)c1)[C@@H]1C(=O)N(C)C(=O)[C@@H]12,–,–,–,–
O=C(NCCc1csc(-c2ccccc2)n1)c1ccc(Br)o1,–,–,–,–
Cc1ccc(C(C)NC(=S)NCc2ccc(F)cc2)cc1C (stereo unspecified),–,–,80,–
CC1CCN(CCCCOc2ccc(C(C)(C)C)cc2)CC1,–,–,–,-74.8
CCN(CC(=O)NCc1cccs1)C(=O)c1cccc(S(=O)(=O)N2CC(C)OC(C)C2)c1 (stereo unspecified),·,-131.4,·,-156.0
O=C(O)CN1CCN(Cc2ccc(Cl)cc2)C1=O,–,–,–,–
CCN1CCN(CCCN(Cc2ccco2)C(=S)Nc2ccccc2Cl)CC1,128.2,–,–,–
O=C(O)c1cc(O)ccc1NC(=O)C1CCCO1 (stereo unspecified),–,–,–,–
CC1(C)NC(=O)N(CC(O)CN2C(=O)NC(C)(C)C2=O)C1=O,–,–,–,–
CCN1CCN(C(c2cccs2)C(C)NS(=O)(=O)c2ccc(C)cc2)CC1 (stereo unspecified),–,·,–,-75.6
N#CC1=C(N)NC(SCc2ccc(Br)cc2)=C(C#N)C12CCCCC2,–,–,–,–
CCCCNc1c(-c2ccc(SC3CCCCC3)cc2)nc2ccccn12,–,?,?,-80.6
O=[N+]([O-])c1ccc(CN2CCOCCOCCN(Cc3ccc([N+](=O)[O-])cc3)CCOCC2)cc1,–,-89.9,–,-114.9
CCOC(=O)N1CCN(C(=O)COC(=O)C2CCN(S(=O)(=O)c3c(Cl)cccc3Cl)CC2)CC1,–,–,–,–
Brc1ccc(-c2nc3ncccn3c2NC2CCCCC2)o1,–,–,–,–
CCCCNc1c(-c2ccc(SC3CCCCC3)c(OC)c2)nc2ccc(C)cn12,·,–,·,-72.3
O=C(NCCCc1ccccc1)c1ccc(CS(=O)Cc2ccc(Cl)cc2)o1 (stereo unspecified),–,–,–,-85.5
O=c1c(Cc2c(F)cccc2Cl)c(O)ccn1CCc1ccccn1,–,–,–,-92
COc1ccc(Nc2nc(C)nc3c2oc2ccccc23)cc1,–,–,98,–
O=C(Nc1nc(-c2ccccc2)cs1)c1ccc(N2CCOCC2)c([N+](=O)[O-])c1,–,–,–,–
COC(=O)C1=C(C)NC(C)=C(C(=O)OC)C1C(=O)OCc1nnc(-c2ccccc2Cl)o1,–,–,–,–
CCOc1cc(C(=O)N2CCC(CC3CC(c4ccccc4)=NO3)(C(=O)NCc3ccc(OC)cc3)CC2)cc(OCC)c1OCC (stereo unspecified),·,–,·,–
CN1CCN(c2ccc(C(=O)c3ccc(Br)cc3)cc2[N+](=O)[O-])CC1,–,–,–,-81
Cc1c(Cc2ccccc2)c(=O)oc2cc(OCC(=O)NCC3CCC(C(=O)O)CC3)ccc12 (stereo unspecified),–,–,–,–
CC(C)(C)c1ccc(OCCCCCCN2CCNCC2)cc1,·,–,·,–
SMILES,TRPV1 potentiator,hERG WT inh,TRPV1 agonist,KCNH2 3.1 block
CCOC(=O)CC/C(C)=N\N=C1\SC(CC(=O)O)C(=O)N1c1ccccc1 (stereo unspecified),–,–,–,–
CCOc1ccc(C(=O)NC(=S)Nc2ccc(N3CCC(C)CC3)cc2)cc1[N+](=O)[O-],–,–,–,–
COC(=O)c1sccc1NC(=O)COc1ccccc1Cl,–,–,?,–
COc1cc2c(cc1OC)C1O[C@](CCCCN3C(=O)c4ccccc4C3=O)(C2)Oc2c1c(=O)oc1ccccc21,–,·,–,·
Cc1ccccc1S(=O)(=O)N(C)C[C@@H]1OCc2cn(nn2)CCCC(=O)N([C@H](C)CO)C[C@H]1C,·,–,·,–
CCc1ccc(CN2CCCC(CNS(=O)(=O)c3ccc(OC)cc3)C2)cc1 (stereo unspecified),–,–,–,-71
CCCCCn1c(N2CCN(Cc3ccccc3)CC2)nc2c1c(=O)[nH]c(=O)n2C,–,?,–,-74.9
N#C/C(=C/c1ccc2c(c1)OCO2)C(=O)NCCc1c[nH]c2ccccc12,–,–,–,-73.7
Cc1cc(C)nc(N2CCCC(C(=O)Nc3ccc4c(c3)OCO4)C2)n1 (stereo unspecified),–,–,83,–
CC1CCN(C(=O)CSCc2ccc(Cl)cc2)CC1,–,–,–,–
CSc1oc(-c2ccc(F)cc2)nc1S(=O)(=O)c1ccccc1,–,–,?,–
Cc1ccc(C(=O)Nc2ccc3c(c2)C(=O)N(C)C3=O)c(C)c1,–,–,–,–
COCCNC(=O)c1ccccc1NC(=O)CN(c1ccc2c(c1)OCO2)S(C)(=O)=O,–,–,–,–
O=[N+]([O-])c1ccc(COc2ccccc2CN2CCCC2)cc1,·,–,·,–
COc1ccc(C(=O)NC(=S)Nc2ccc(N3CCCC3)cc2)cc1,–,–,–,-89
Cc1ccc(S(=O)(=O)N2CCN(c3ccnc4cc(Cl)ccc34)CC2)cc1C,–,–,–,–
Cc1nnc(SC(C)C(=O)Nc2ccc(N3CCOCC3)cc2)n1Cc1ccccc1 (stereo unspecified),–,–,–,–
Cc1nn2c(=O)cc(CSCC(=O)Nc3ccccc3F)nc2s1,–,–,–,-142
O=C(Nc1ccccc1F)C(=Cc1sc(N2CCOCC2)nc1-c1ccccc1)C(=O)Nc1ccccc1F,–,–,–,-77
COc1ccc(CN2CCN(Cc3cccn3-c3ncccn3)CC2CCO)c(C)c1C (stereo unspecified),–,–,–,-73.8
COc1cccc(CNC(=S)Nc2cccc(Cl)c2C)c1,–,–,86.6,–
CC(OC(=O)CC1CCCCC1)C(=O)Nc1ccc(F)cc1 (stereo unspecified),–,–,83.2,–
CC(C)CCn1c(N2CCN(Cc3ccccc3)CC2)nc2c1c(=O)[nH]c(=O)n2C,–,·,–,·
CCN1C(=O)C(CC(=O)Nc2ccc(OC)cc2)N(CCc2ccc(F)cc2)C1=S (stereo unspecified),–,–,–,–
CC1=NNC(=O)C1C(c1ccccc1)C1C(=O)NN=C1C (stereo unspecified),–,·,–,·
SMILES,TRPV1 potentiator,hERG WT inh,TRPV1 agonist,KCNH2 3.1 block
CC1CC[C@@]2(OC1)O[C@H]1CC3[C@@H]4C[C@@H](O)[C@@]5(O)C[C@@H](O)[C@H](O)C[C@]5(C)[C@H]4CC[C@]3(C)[C@H]1[C@@H]2C (stereo partly specified),–,-91.8,–,–
CC(/C=N/NC(=O)C(O)c1ccccc1)=C\c1ccccc1 (stereo unspecified),–,–,–,-169
CCCCC(=O)NC1(C(F)(F)F)NC(=O)N(Cc2ccccc2)C1=O (stereo unspecified),–,–,–,–
CCN(CC)S(=O)(=O)c1ccc2c(c1)c(=O)c(C(=O)NCCc1ccccc1)cn2C,–,–,–,–
Cc1ccc(S(=O)(=O)N(C)C[C@H]2OCc3cn(nn3)CCCC(=O)N([C@H](C)CO)C[C@@H]2C)cc1,·,–,·,–
COc1ccc(CN2CCOCCOCCN(Cc3ccc(OC)cc3)CCOCCOCC2)cc1,–,–,–,-73.8

# Screens from PubChem.
